Laboratory results reported in PubChem BioAssay (EPA / NIEHS).
Records with an inconclusive call do not appear. Activity calls are given as the source filed them. Rule for the calls: active = hit-call score of the fitted dose curve at least 0.9, where 1 is the maximum; inconclusive = response in the unintended direction; inactive = score below 0.9.

The compounds below were run against Retinoic acid receptor RXR-alpha (Homo sapiens) (UniProt P19793) (assay: ATG_RXRa_TRANS: Attagene TRANS-FACTORIAL HepG2 Assay for human Retinoid X Receptor alpha (RXRa) (AID 2283012)).
Sequence of Retinoic acid receptor RXR-alpha (Homo sapiens) (P19793 whole entry, looked up): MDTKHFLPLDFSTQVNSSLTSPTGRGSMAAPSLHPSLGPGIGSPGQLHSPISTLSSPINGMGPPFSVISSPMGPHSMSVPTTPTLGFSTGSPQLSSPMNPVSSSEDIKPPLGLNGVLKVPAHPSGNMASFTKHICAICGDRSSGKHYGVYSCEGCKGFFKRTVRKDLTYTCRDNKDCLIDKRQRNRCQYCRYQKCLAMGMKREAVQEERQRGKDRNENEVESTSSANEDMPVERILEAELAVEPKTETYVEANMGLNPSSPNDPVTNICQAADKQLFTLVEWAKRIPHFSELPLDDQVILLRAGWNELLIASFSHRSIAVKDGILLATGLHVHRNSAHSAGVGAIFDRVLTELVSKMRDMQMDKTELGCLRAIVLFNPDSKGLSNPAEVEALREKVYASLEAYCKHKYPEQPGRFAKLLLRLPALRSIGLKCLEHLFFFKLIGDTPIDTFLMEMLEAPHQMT
Procedure: ATG_TRANS is a cell-based, multiplexed-readout assay that uses HepG2, a human liver cell line, with measurements taken at 24 hours after chemical dosing in a 24-well plate.ATG_RXRa_TRANS is one of 30 assay component(s) measured or calculated from the ATG_TRANS assay. It is designed to make measurements of mRNA induction, a form of inducible reporter, as detected with fluorescence intensity signals by Reverse transcription polymerase chain reaction (RT-PCR) and Capillary electrophoresis technology.Data from the assay component ATG_RXRa_TRANS was analyzed into 1 assay endpoint. This assay endpoint, ATG_RXRa_TRANS, was analyzed in the positive analysis fitting direction relative to DMSO as the negative control and baseline of activity. Using a type of inducible reporter, measures of mRNA for gain-of-signal activity can be used to understand the reporter gene at the transcription factor-level as they relate to the gene RXRA. Furthermore, this assay endpoint can be referred to as a primary readout, because this assay has produced multiple assay endpoints where this one serves a reporter gene function. To generalize the intended target to other relatable targets, this assay endpoint is annotated to the nuclear receptor intended target family, where the subfamily is non-steroidal.
Human liver HepG2 cells are transiently transfected with multiple reporter transcription units (MRTUs) in 6-well plates using FuGene 6 reagent (Roche; 3 ml FuGene/1 mg DNA). The MRTU constructs are regulated by a cis-regulating element (promoter). […] A major difference between the CIS and TRANS system is that in CIS activities of endogenous TFs are measured, whereas the TRANS assay evaluates changes in activities of exogenous, chimeric NR-Gal4 proteins. […] At the end of 24 hour incubation, total RNA was isolated using TriZol reagent (Invitrogen). The isolated RNA is then reverse-transcribed using oligo(dT) primer and Mo-MLV reverse transcriptase (Invitrogen) with DNAse I (Ambion) treatment for 30 min. The one-tenth of the produced cDNA was amplified by PCR using Taq DNA polymerase (Invitrogen) and two reporter sequence-specific primers. The PCR products were fluorescently labeled by primer extension with 6-arboxyfluorescein (6-FAM) 5'-labeled reporter sequence-specific primer (2 min at 95 C, 20 s at 68 C and 10 min at 72 C) and these products were digested with 5U of HpaI (New England Biolabs) for 2h at 37 C. The fragments were purified using Qiaquick PCR columns (Qiagen), analyzed on an ABI 3130xL genetic analyzer (Applied Biosystems) with peak positions identified by using a set of X-rhodamine (ROX)-labeled MapMarker1000 molecular weight standards (BioVentures). The raw capillary electrophoresis data was processed using Attagraph software (Attagene).
In the case of CCN1CN(CC)CN(CC)C1, the outcome is reported as “inactive”.
With CC1=CC=C(C(C)C)CC1 the outcome was “inactive”.
In the case of O=C(C=Cc1ccccc1)OCCc1ccccc1, the outcome is reported as “inactive”.
In the case of CC1=CC(C)C(C=O)CC1 (stereo not given), the outcome is reported as “inactive”.
With C=C(C)C(=O)OCCCCCCCCCCCC the outcome was “inactive”.
With CCCCC/C=C\C/C=C\CCCCCCCC(=O)O the outcome was “inactive”.
With O=C(O)C(F)(F)C(F)(F)C(F)(F)C(F)(F)C(=O)O the outcome was “inactive”.
For CC(CC(C)C)=NO, the outcome was “inactive”.
O=C(O)/C=C/c1ccccc1 was tested, and the outcome was “inactive”.
In the case of Clc1cccnc1, the outcome is reported as “inactive”.
With CCNc1nc(NC(C)(C)C)nc(OC)n1 the outcome was “inactive”.
With CCOC(=O)OC(=O)OCC the outcome was “inactive”.
With CC(=O)C(C)C the outcome was “inactive”.
O=S(=O)(O)c1ccc(N=Nc2c(O)ccc3ccccc23)cc1 was tested, and the outcome was “inactive”.
With Cc1cc(C)c(C=O)c(C)c1 the outcome was “inactive”.
In the case of Nc1ncnc2nc[nH]c12, the outcome is reported as “inactive”.
C=CC(=O)OCCCCCCCCCC was tested, and the outcome was “inactive”.
For CCCCCCC=O, the outcome was “inactive”.
With CC(=O)OC/C=C(/C)CCC=C(C)C the outcome was “inactive”.
For C=CCOC(=O)c1ccc(C(=O)OCC=C)c(C(=O)OCC=C)c1, the outcome was “inactive”.
With CC(C)c1ccc2ncccc2c1 the outcome was “inactive”.
With CCCCCCCCC(CO)CCCCCC (stereo not given) the outcome was “inactive”.
CCOC(=O)c1ccc(C)cc1 was tested, and the outcome was “inactive”.
In the case of Cc1ccc(S(=O)(=O)N=C=O)cc1, the outcome is reported as “inactive”.
Cc1noc(NS(=O)(=O)c2ccc(N)cc2)c1C was tested, and the outcome was “inactive”.
With C=CCCCCCCCCOC(C)=O the outcome was “inactive”.
In the case of CC(C)c1cc(C(C)C)cc(C(C)C)c1, the AC50 is reported as 6.06 µM (active).
In the case of CCOC(=O)C1=NN(c2ccc(Cl)cc2Cl)C(C)(C(=O)OCC)C1 (stereo not given), the outcome is reported as “inactive”.
With CCC[Si](OC)(OC)OC the outcome was “inactive”.
For CC(=O)OCCc1ccccc1, the outcome was “inactive”.
With CCCC(C)C(=O)OCC (stereo not given) the outcome was “inactive”.
In the case of CC1=C(O)C(=O)C(C)O1 (stereo not given), the outcome is reported as “inactive”.
In the case of CCCCC1C(=O)N(c2ccccc2)N(c2ccccc2)C1=O, the outcome is reported as “inactive”.
CCc1occc(=O)c1O was tested, and the outcome was “inactive”.
For C=CCNCC=C, the outcome was “inactive”.
In the case of CCCCCCCCCCCCCc1ccccc1, the outcome is reported as “inactive”.
With CC1=CP(=O)(c2ccccc2)CC1 (stereo not given) the outcome was “inactive”.
For CCCCCC[C@@H](O)C/C=C\CCCCCCCC(=O)OCC(O)CO (stereo not given in full), the outcome was “inactive”.
C=Cc1ccc(OC(C)=O)cc1 was tested, and the outcome was “inactive”.
For COc1ccc(C(=O)/C(Br)=C\C(=O)O)cc1, the outcome was “inactive”.
